Molecules are shown by their SMILES. About 83,000 compounds went through this panel and 20% of them were active in at least one assay; those are over-represented in the sample as a whole.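 Method: cells in 96-well plates; compound added at one concentration; 48 h incubation; percent growth measured; values under 10 scored active.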 Unmarked numbers belong to inactive results. Calls of active or inactive are those of the source.

Common to all, as to assay: NCI-60 one-dose screen, 48 h (100 = growth as untreated, 0 = no growth, -100 = all killed)
Holding throughout (conditions): 10 µM unless noted

For experiment [1], the system named is HCT-15 colon.
Experiment [2] deals with HT29 colon.
Experiment [3] has as its system SNB-75 CNS.
For experiment [4], the system named is U251 CNS.
Experiment [5] relates to PC-3 prostate.
Experiment [6] has as its system SK-MEL-5 melanoma.
For experiment [7], the system named is UACC-62 melanoma.
The test system of experiment [8] is LOX IMVI melanoma.
Experiment [9] relates to SK-MEL-28 melanoma.
For experiment [10], the system named is SNB-19 CNS.

Regarding `CC1=C(O)C(=O)CC1`, the growth was 108% in experiment [1]; 101% in experiment [2]; 97.9% in experiment [3]; 100% in [4]; 80.9% in experiment [5]; 99.5% in experiment [6]. Also, the growth in [7] is 110%; in experiment [8], 99.7%; in experiment [9], 100%.

Take `Cc1cc(N)cc(C)c1-c1c(Br)cc(N)cc1Br`: the growth was 32% in experiment [1]; 9.08% (active) in [2]; 2.44% (active) in experiment [3]; 22.2% in experiment [4]; 23.2% in experiment [5]; 21% in experiment [6]. Moreover, the growth was 48.9% in experiment [7], 16% in experiment [8] and 44.5% in [9].

For the molecule `COc1ccc2c(c1)sc1nc(-c3ccccc3)c(-c3cccc4ccccc34)n12`, the growth in experiment [1] was 23%; in [2] it was 1.35% (active); in [3] it was 23.2%; in experiment [4], 21.3%; in [5], 24.3%; in experiment [6], 24.9%. In addition, the growth was 35.5% in [7], 38.6% in experiment [8] and 52.1% in experiment [9].

With `CCN(CC)CC(=O)Nc1c(C)cc(C(=O)NN)cc1C`, the growth was 103% in experiment [1]; 96.1% in experiment [2]; 97.3% in [10]; 97.5% in experiment [4]; 101% in experiment [5]; 102% in [6]. The figures for the growth in experiment [7], in experiment [8] and in experiment [9] were 97.6%, 94.3% and 106%, respectively.

As for `COc1cc(C2CC(=O)Nc3c2cnn3C)cc(OC)c1OC` (stereo not given), the growth in experiment [1] is 107%; in [2] it was 105%; in [3], 92%; in experiment [4], 100%; in experiment [5], 108%; in [6], 105%. For the same molecule, the growth in experiment [7] was 106%; in experiment [8] it was 106%; in [9] it was 119%.

For the molecule `ClCCn1cnc2c(SCc3ccccc3Cl)ncnc21`, the growth in experiment [1] is 21.3%; in experiment [2], 26.3%; in experiment [3], 79.2%; in experiment [4] it was 30.4%; in experiment [5], 38.7%; in experiment [6] it was 38.4%. The growth in experiment [7] was 33.7%; in experiment [8], 7.06% (active); in experiment [9], 47.3%.

Regarding `CCCCSc1ncnc2c1ncn2C1CCCCO1` (stereo not given), the growth in experiment [1] was 102%; in experiment [2] it was 109%; in experiment [10], 103%; in experiment [4], 99.9%; in [5] it was 99.5%; in experiment [6] it was 104%. The growth in experiment [7] is 99.6%; in experiment [8] it was 101%; in experiment [9], 119%.

As for `CCc1onc(-c2ccc(OC)cc2)c1-c1ccccc1OCCN(CC)CC`, the growth is 98.2% in experiment [1]; 60.3% in experiment [2]; 60.9% in [3]; 93.9% in experiment [4]; 75.1% in experiment [5]; 81% in experiment [6]. In addition, the growth was 97.7% in experiment [7], 71.9% in [8] and 100% in experiment [9].

For `C=CCOc1ccc2c(C)cc(=O)oc2c1`, the growth is 101% in [1]; 94.9% in [2]; 111% in experiment [3]; 89% in experiment [4]; 93% in experiment [5]; 108% in experiment [6]. Further, the growth in experiment [7] was 105%; in [8] it was 105%; in experiment [9] it was 113%.

Turning to `O=C(Nc1ccc(Br)cc1)Nc1cccc(Br)c1`, the growth was 15.4% in [1]; 28.2% in experiment [2]; 85% in experiment [3]; 28.4% in [4]; 4.68% (active) in experiment [5]; 65.3% in experiment [6]. In addition, the values for the growth in experiment [7], in experiment [8] and in experiment [9] were 5.82% (active), 33% and 43.7%, respectively.

Take `CS(=O)(=O)c1ccc(C(=O)N2N=C(c3ccccc3)CC2c2ccc3c(c2)OCO3)cc1` (stereo not given): the growth in [1] was 85.7%; in experiment [2] it was 104%; in [3], 88.2%; in [4], 91.4%; in experiment [5], 85.1%; in experiment [6] it was 101%. In addition, the results for the growth in [7], in experiment [8] and in [9] were 96.4%, 95.5% and 106%, respectively.

`CC(C)c1ccc2c(c1)CCC1C2CCCC1(C)NCc1ccccc1` (stereo not given): the growth in [1] is 6.42% (active); in experiment [2] it was 16.2%; in experiment [3], 85.3%; in [4], 48%; in [5], 85.4%; in experiment [6], 27.5%. Besides, the growth in experiment [7] was -27.4% (active); in [8], 52.1%; in [9] it was -32% (active).

For `CO[C@H](C(=O)[C@@H](O)[C@@H](C)O)[C@@H]1Cc2cc3cc(O[C@H]4C[C@@H](O[C@H]5C[C@@H](O)[C@H](O)C(C)O5)[C@H](O)C(C)O4)c(C)c(O)c3c(O)c2C(=O)[C@H]1O[C@H]1C[C@@H](O[C@H]2C[C@@H](O[C@H]3C[C@](C)(O)C(=O)C(C)O3)[C@@H](O)C(C)O2)[C@H](O)C(C)O1` (stereo not given in full), the growth in [1] is 20.2%; in experiment [2], -13.9% (active); in experiment [3], -65.5% (active); in [4], 2.98% (active); in experiment [5], 6.86% (active); in experiment [6], -32.2% (active). Moreover, the growth in [7] is -30.7% (active); in [8] it was -5.83% (active); in experiment [9], -18.8% (active).

`CCOC(=O)C1C(=O)C=C(c2cc(OC)c(OC)c(OC)c2)CC1c1sc(N(C)Cc2ccccc2)nc1Cl` (stereo not given): the growth in experiment [1] was 92.1%; in experiment [2], 90.7%; in [3] it was 79.6%; in [4] it was 87.8%; in experiment [5] it was 64%; in experiment [6] it was 72.7%. Also, the values for the growth in experiment [7], in experiment [8] and in experiment [9] were 64.7%, 94% and 115%, respectively.

With `CCOC(=O)CCN(CCC(=O)OCC)c1ccccc1`, the growth is 101% in experiment [1]; 99.7% in experiment [2]; 104% in experiment [10]; 92.5% in [4]; 93% in experiment [5]; 96.4% in experiment [6]. Further, the growth is 99.4% in experiment [7], 95.8% in experiment [8] and 117% in [9].
